# PubChem BioAssay (NCI)
# This is part of a sample that, as a whole, favours compounds with a hit. Of some 79,000 tested, about 15% had one in any assay. Unmarked numbers belong to inactive results. Calls of active or inactive are those of the source. Cut-off read from the data, not from the text of the source: active = growth inhibition above about 70%; inactive = the rest.
# Key:
# [1] = NCI Yeast Anticancer Drug Screen. Data for the rad50 strain (AID 155);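 note: 0% = growth of vehicle-only cultures of the same strain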; settings: S. cerevisiae rad50 strain growth inhibition; at 50.0 µM; active compounds read high
# Outline: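 Compounds were tested on a yeast strain with an engineered DNA damage repair alteration; the reported value is growth inhibition normalised to vehicle treatment.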
# [2] = NCI Yeast Anticancer Drug Screen. Data for the mec2-1 strain (AID 157); settings: S. cerevisiae mec2-1 strain, at 50.0 µM, active compounds read high
# Outline: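 Mutant yeast (mec2-1) grown with compound; growth inhibition relative to vehicle control reported.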
# [3] = NCI Yeast Anticancer Drug Screen. Data for the sgs1 mgt1 strain (AID 161);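 note: 0% = growth of cultures given vehicle only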; settings: S. cerevisiae sgs1 mgt1 strain, at 50.0 µM, active compounds read high
# Outline: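 Growth of a repair-deficient yeast mutant was monitored after compound treatment and expressed as inhibition relative to vehicle-treated cultures.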
# [4] = NCI Yeast Anticancer Drug Screen. Data for the cln2 rad14 strain (AID 165);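 note: 0% = growth equal to vehicle treated cultures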; settings: S. cerevisiae cln2 rad14 strain, at 50.0 µM, active compounds read high
# Outline: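 Readout is yeast growth inhibition versus vehicle-treated controls, using a strain with cln2 and rad14 alterations exposed to compound.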
# [5] = NCI Yeast Anticancer Drug Screen. Data for the bub3 strain (AID 167); settings: S. cerevisiae bub3 mutant strain, at 50.0 µM, active compounds read high
# Outline: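 Growth of a checkpoint-deficient yeast mutant is measured after compound exposure. Values represent inhibition relative to vehicle.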
# [6] = NCI Yeast Anticancer Drug Screen. Data for the mlh1 rad18 strain (AID 175); settings: S. cerevisiae mlh1 rad18 strain growth inhibition; at 50.0 µM; active compounds read high
# Outline: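 Genetically defined yeast (DNA repair-deficient) exposed to compounds; growth inhibition determined relative to vehicle.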
Compound,growth inhibition [1],growth inhibition [2],growth inhibition [3],growth inhibition [4],growth inhibition [5],growth inhibition [6]
CCCC[As](=O)(O)CC(C)C,-3.2%,-1.75%,-7.4%,4.9%,-14.2%,1.2%
ClCCN(CCCl)c1ccc(/C=N\N=C\c2ccncc2)cc1,4.35%,-3.95%,6.15%,-8.5%,0.95%,-1.8%
O.[Cr+3].[NH2-].[NH2-].[NH2-].[NH2-].[NH2-].[O-][Cl+3]([O-])([O-])O,16.6%,6.85%,-0.4%,9.75%,3.85%,-18.1%
CC(=O)OC(C)(C)/C=C/C(=O)[C@](C)(O)[C@H]1[C@H](O)C[C@@]2(C)[C@@H]3CC=C4[C@@H](C=C(O)C(=O)C4(C)C)[C@]3(C)C(=O)C[C@]12C,-4.6%,-36.5%,-14.6%,-10.8%,-15.7%,-16.1%
CC1(C)N=C(N)N=C(N)N1c1ccc(CCc2ccc(S(=O)(=O)F)cc2Cl)c(Cl)c1,99.4% (active),99.7% (active),99.7% (active),81.5% (active),99.2% (active),99.5% (active)
CCC(=O)OC1(c2ccccc2)CCN(CCC(=O)c2ccccc2)CC1C (stereo not given),48.6%,36.6%,47.8%,38.6%,27.1%,37.3%
C/C(CCl)=N\NC1=NC(C)(CCl)P(=O)(NNc2ncccn2)S1 (stereo not given),8.05%,11.2%,5.2%,11%,8.85%,7.35%
NC(c1ccccc1)C(O)c1ccc(O)cc1 (stereo not given),19.4%,12.3%,10.1%,-10.6%,1.05%,-8.35%
CC1=C(C)C(=O)O[C@@H]([C@](C)(O)[C@]2(O)CC[C@@]3(O)[C@@H]4C[C@H]5O[C@]56[C@@H](O)C=CC(=O)[C@]6(C)[C@H]4CC[C@]23C)C1,14.9%,24.9%,10.7%,13.4%,20.1%,12.8%
C=CC1CN2CCC1CC2C(O)c1ccnc2ccccc12 (stereo not given),11.9%,-3.7%,5.95%,10.9%,20.1%,4.1%
C[CH2][Pb]([CH2]C)([CH2]C)[N]1C(=O)c2c(Cl)c(Cl)c(Cl)c(Cl)c2C1=O,67.7%,34.5%,93.1% (active),25.4%,33.8%,78.3% (active)
S=C=Nc1cccc2ccccc12,-13.7%,-11.8%,-10.1%,17.5%,-6.45%,-6.1%
O=NN1CCCS1(=O)=O,21.2%,17.9%,15.8%,14.3%,3.95%,18.8%
c1ccc(C(c2ccccc2)C2CCNCC2)cc1,29.1%,6.8%,3.2%,16.2%,32.6%,2.85%
C=[CH][Pb]([CH]=C)([CH]=C)[O]C(C)=O,97.2% (active),98% (active),97.9% (active),98.8% (active),98.2% (active),99% (active)
O=C(Cl)C(Br)Cc1ccccc1 (stereo not given),11.9%,-19.4%,0.95%,7%,28.6%,2.1%
SCc1ccccc1.[Cu+2],-1.4%,-15.9%,-0.45%,-35.1%,-50.7%,-2.75%
C/C=C/C(C)C1(CCC)C(=O)NC(=O)NC1=O (stereo not given),0.35%,2.6%,-3.8%,-37.2%,8.5%,-3.8%
NC(N)=NC(N)=Nc1ccc(Cl)cc1,0.9%,-2.65%,3.45%,2.8%,-1.9%,-1.55%
[CH3][Sn]([Cl])([Cl])[c]1ccccc1,-22.9%,2.05%,8.7%,-18.5%,-12.8%,1.6%
